Each structure is given as a SMILES string. Results filed as inconclusive are left out. A number with no mark means an inactive call. Calls of active or inactive are those of the source. Unless noted, the call rests on the fitted dose curve; in most records, active means well fitted curve in the direction sought with a large enough effect in the repeat runs; inconclusive means weak or mixed curves; inactive means no such curve, though single readings can be large; an effect the other way counts as inactive or inconclusive.

Among the data in PubChem BioAssay (Tox21) are Potency and outcome values, retold here.

Assay [1] can be described thus: qHTS assay to identify small molecule antagonists of the thyroid receptor (TR) signaling pathway (AID 743065). Further: series mostly up to about 70 µM; nearly all actives have a fitted effect of over 55% in size. The method, boiled down: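 GH3.TRE-Luc rat pituitary cells (two TREs driving luciferase) were dosed with compound, then stimulated with 1 nM T3 (final) for 23.5 h at 37 C. ONE-Glo luminescence was the read-out, with CellTiter-Fluor fluorescence as the cytotoxicity counter-screen.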
Background: qHTS replaces the single test concentration by a dilution series.

For assay [2], the system named is thyroid hormone receptor (rat, GH3 cells). Nature of the assay: qHTS assay to identify small molecule agonists of the thyroid receptor (TR) signaling pathway (AID 743066; calls by dose curve).
The nature of assay [3]: qHTS assay to identify small molecule antagonists of the estrogen receptor alpha (ER-alpha) signaling pathway using the BG1 cell line - cell viability counter screen (AID 743081).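 Further: compound given together with 17beta-estradiol as the ER stimulus; series mostly up to about 70 µM; nearly all actives have a fitted effect of over 45% in size.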
The target in a further assay is Aromatase (Homo sapiens) (UniProt P11511). Nature of the assay: qHTS assay to identify aromatase inhibitors (AID 743083). Further: nearly all actives have a fitted effect of over 55% in size. Further: potency means the concentration at half of the fitted maximal effect.
Sequence of Aromatase (Homo sapiens) (P11511 whole entry, looked up): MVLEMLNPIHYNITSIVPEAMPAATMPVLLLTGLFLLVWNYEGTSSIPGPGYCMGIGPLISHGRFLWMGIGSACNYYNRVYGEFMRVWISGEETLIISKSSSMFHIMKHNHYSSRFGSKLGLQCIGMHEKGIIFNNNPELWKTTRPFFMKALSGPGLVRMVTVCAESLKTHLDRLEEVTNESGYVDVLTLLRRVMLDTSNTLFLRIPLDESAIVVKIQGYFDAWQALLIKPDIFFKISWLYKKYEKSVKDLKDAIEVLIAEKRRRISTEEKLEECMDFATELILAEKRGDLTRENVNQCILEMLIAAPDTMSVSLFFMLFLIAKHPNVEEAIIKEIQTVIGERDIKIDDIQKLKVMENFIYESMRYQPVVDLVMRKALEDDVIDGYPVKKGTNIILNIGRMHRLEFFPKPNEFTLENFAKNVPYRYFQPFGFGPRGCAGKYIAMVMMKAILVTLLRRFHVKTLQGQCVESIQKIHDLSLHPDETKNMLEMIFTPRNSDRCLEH
Assay [4] can be described thus: qHTS assay to identify aromatase inhibitors - cell viability counter screen (AID 743084).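 Further: cells stimulated with testosterone during compound exposure; nearly all actives have a fitted effect of over 55% in size.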
Assay [5] concerns the target Aryl hydrocarbon receptor (Homo sapiens) (UniProt P35869). Nature of the assay: qHTS assay to identify small molecule that activate the aryl hydrocarbon receptor (AhR) signaling pathway (AID 743085).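 Further: HG2L7.5c1 human HepG2 liver cells with stably integrated DRE-driven firefly reporter; series mostly up to about 70 µM; nearly all actives have a fitted effect of over 15% in size.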 The method, boiled down:
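Steps: seed HepG2-AhR-luc cells; allow 5 h at 37C; pin-transfer test compound or vehicle; incubate 24 h at 37C; add viability dye (30 min, 37C) and read fluorescence; add luciferase substrate (30 min, RT) and read luminescence.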

Assay [6] in a line: qHTS assay to identify small molecule that activate the aryl hydrocarbon receptor (AhR) signaling pathway - cell viability counter screen (AID 743086).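 Further: HepG2 liver cells carrying the AhR DRE luciferase reporter; series mostly up to about 70 µM; nearly all actives have a fitted effect of over 45% in size.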 The method, boiled down: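 HepG2-AhR-luc (HG2L7.5c1) cells, 4000/well, treated 24 h at 37 C with compound; viability measured as CellTiter-Fluor fluorescence after 30 min in the same wells as the luciferase read.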
In assay [7] the target is Peroxisome proliferator-activated receptor gamma (Homo sapiens) (UniProt P37231). Nature of the assay: qHTS assay to identify small molecule agonists of the peroxisome proliferator-activated receptor gamma (PPARg) signaling pathway (AID 743094; active means well fitted activation curve with a large enough effect in the signal ratio in the repeat runs, not every such curve was filed as active; the % refers to the signal ratio). The method, boiled down:
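Fluorescence-based beta-lactamase readout in HEK293H PPARg UAS-bla cells after 17 h compound exposure (37C) and 1 h B/G FRET substrate incubation at room temperature.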

Assay [8] in a line: qHTS assay to identify small molecule antagonists of the peroxisome proliferator-activated receptor gamma (PPARg) signaling pathway - cell viability counter screen (AID 743194). Further: nearly all actives have a fitted effect of over 55% in size. The method, boiled down: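 Cytotoxicity counter screen in PPARg-bla HEK293H cells, same wells as reporter assay. Compounds plus 50 nM rosiglitazone (final) for 17 h at 37 C, then viability read by CellTiter-Glo luminescence.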

The nature of assay [9]: qHTS assay for small molecule activators of the heat shock response signaling pathway - cell viability counter screen (AID 743209). Further: nearly all actives have a fitted effect of over 50% in size. The method, boiled down:
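To flag cytotoxic compounds, HSE-bla HeLa cells plated at 1500 cells/well were dosed for 5 h at 37 C, followed by the reporter FRET read and then CellTiter-Glo, with luminescence recorded 30 min after reagent addition.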

In assay [10] the target is Peroxisome proliferator-activated receptor gamma (Homo sapiens) (UniProt P37231). As to the kind of experiment: qHTS assay to identify small molecule antagonists of the peroxisome proliferator-activated receptor gamma (PPARg) signaling pathway (AID 743191; calls by dose curve; further: series mostly up to about 63 µM; nearly all actives have a fitted effect of over 30% in size). The method, boiled down: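 GeneBLAzer PPARg UAS-bla HEK293H cells, 5 h post-plating, exposed to compounds 17 h at 37C. LiveBLAzer B/G FRET substrate added for 1 h at room temperature; beta-lactamase reporter read by fluorescence intensity.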
Sequence of Peroxisome proliferator-activated receptor gamma (Homo sapiens) (P37231 whole entry, looked up): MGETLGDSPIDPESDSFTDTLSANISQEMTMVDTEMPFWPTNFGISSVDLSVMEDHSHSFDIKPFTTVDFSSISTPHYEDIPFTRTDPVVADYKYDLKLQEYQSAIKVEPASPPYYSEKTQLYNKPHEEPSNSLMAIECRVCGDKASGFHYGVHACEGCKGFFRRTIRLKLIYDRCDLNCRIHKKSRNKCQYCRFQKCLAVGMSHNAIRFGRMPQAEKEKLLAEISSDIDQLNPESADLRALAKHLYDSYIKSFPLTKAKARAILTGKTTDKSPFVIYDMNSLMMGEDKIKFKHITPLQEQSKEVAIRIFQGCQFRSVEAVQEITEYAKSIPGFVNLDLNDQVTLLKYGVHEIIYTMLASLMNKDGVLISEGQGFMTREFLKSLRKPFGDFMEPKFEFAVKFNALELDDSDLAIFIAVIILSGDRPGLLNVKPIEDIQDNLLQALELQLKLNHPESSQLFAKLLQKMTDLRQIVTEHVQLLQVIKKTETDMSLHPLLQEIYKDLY

The nature of assay [11]: qHTS assay for small molecule agonists of the antioxidant response element (ARE) signaling pathway (AID 743202; active means well fitted activation curve with a large enough effect in the signal ratio in the repeat runs, not every such curve was filed as active; the % refers to the signal ratio). The method, boiled down:
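HepG2 ARE-bla cells; 16 h treatment at 37 C; FRET-based beta-lactamase fluorescence read after 2 h substrate incubation at room temperature.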

Assay [12] in a line: qHTS assay for small molecule agonists of the antioxidant response element (ARE) signaling pathway - cell viability counter screen (AID 743203; calls by dose curve; further: nearly all actives have a fitted effect of over 55% in size). The method, boiled down: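 Parallel cytotoxicity read-out for the ARE-bla screen: HepG2 reporter cells, 16 hrs with compounds, then CellTiter-Glo luminescence.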
The nature of assay [13]: qHTS assay for small molecule activators of the heat shock response signaling pathway (AID 743210; active means well fitted activation curve with a large enough effect in the signal ratio in the repeat runs, with a control signal flat, not every such curve was filed as active; the % refers to the signal ratio;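 further: HeLa cells with beta-lactamase reporter driven by heat shock elements; series mostly up to about 63 µM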). The method, boiled down:
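Following overnight attachment, HSE-bla HeLa cells received test compounds for 5 h at 37 C; beta-lactamase activity was then detected via FRET substrate fluorescence.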

The nature of assay [14]: qHTS assay to identify small molecule antagonists of the estrogen receptor alpha (ER-alpha) signaling pathway - cell viability counter screen (AID 743074; calls by dose curve; further: nearly all actives have a fitted effect of over 45% in size).
Assay [15] deals with Estrogen receptor (Homo sapiens) (UniProt P03372). Nature of the assay: qHTS assay to identify small molecule antagonists of the estrogen receptor alpha (ER-alpha) signaling pathway (AID 743069; active means well fitted curve in the direction sought with a large enough effect in the signal ratio in the repeat runs, not every such curve was filed as active; the % refers to the signal ratio). The method, boiled down:
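In this cell-based reporter format, GripTite HEK293 cells harbouring ER-alpha-UAS-bla were grown overnight with 2% charcoal-stripped FBS, dosed with DMSO-dissolved compounds, then challenged with 17beta-estradiol. After 18 hr at 37C, beta-lactamase activity was detected by FRET fluorescence.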

Assay [16] shares this target. As to the kind of experiment: qHTS assay to identify small molecule agonists of the estrogen receptor alpha (ER-alpha) signaling pathway (AID 743075; calls by dose curve).
For assay [17] the target is unchanged. As to the kind of experiment: qHTS assay to identify small molecule agonists of the estrogen receptor alpha (ER-alpha) signaling pathway using the BG1 cell line (AID 743079). Further: nearly all actives have a fitted effect of over 20% in size.
A short description of assay [18]: qHTS assay to identify small molecule antagonists of the estrogen receptor alpha (ER-alpha) signaling pathway using the BG1 cell line (AID 743080; calls by dose curve;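 further: BG1 cells stimulated with 17beta-estradiol alongside compound; series mostly up to about 70 µM; nearly all actives have a fitted effect of over 25% in size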). The method, boiled down: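 Luciferase inhibition measured with ONE-Glo after 30 min at RT in BG1Luc4E2 cells given test compounds and 17beta-estradiol for 21.5 h at 37 C; CellTiter-Fluor viability read in the same wells beforehand.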

Sequence of Estrogen receptor (Homo sapiens) (P03372 whole entry, looked up): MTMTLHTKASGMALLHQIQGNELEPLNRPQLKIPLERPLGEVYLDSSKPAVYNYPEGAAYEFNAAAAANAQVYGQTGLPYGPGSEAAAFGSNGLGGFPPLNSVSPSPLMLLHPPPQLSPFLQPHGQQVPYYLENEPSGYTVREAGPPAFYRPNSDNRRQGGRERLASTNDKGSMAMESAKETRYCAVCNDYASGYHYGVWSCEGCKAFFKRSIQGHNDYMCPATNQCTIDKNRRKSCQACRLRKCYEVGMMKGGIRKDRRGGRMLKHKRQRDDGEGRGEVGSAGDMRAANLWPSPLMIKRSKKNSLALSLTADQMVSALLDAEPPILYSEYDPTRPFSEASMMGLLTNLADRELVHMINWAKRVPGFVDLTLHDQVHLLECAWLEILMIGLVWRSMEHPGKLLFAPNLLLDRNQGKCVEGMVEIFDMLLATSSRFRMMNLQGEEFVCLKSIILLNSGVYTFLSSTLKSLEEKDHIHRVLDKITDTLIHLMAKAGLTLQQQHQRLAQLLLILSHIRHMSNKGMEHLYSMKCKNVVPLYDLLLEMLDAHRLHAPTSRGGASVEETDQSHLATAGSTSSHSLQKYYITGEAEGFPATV
Sequence of Aryl hydrocarbon receptor (Homo sapiens) (P35869 whole entry, looked up): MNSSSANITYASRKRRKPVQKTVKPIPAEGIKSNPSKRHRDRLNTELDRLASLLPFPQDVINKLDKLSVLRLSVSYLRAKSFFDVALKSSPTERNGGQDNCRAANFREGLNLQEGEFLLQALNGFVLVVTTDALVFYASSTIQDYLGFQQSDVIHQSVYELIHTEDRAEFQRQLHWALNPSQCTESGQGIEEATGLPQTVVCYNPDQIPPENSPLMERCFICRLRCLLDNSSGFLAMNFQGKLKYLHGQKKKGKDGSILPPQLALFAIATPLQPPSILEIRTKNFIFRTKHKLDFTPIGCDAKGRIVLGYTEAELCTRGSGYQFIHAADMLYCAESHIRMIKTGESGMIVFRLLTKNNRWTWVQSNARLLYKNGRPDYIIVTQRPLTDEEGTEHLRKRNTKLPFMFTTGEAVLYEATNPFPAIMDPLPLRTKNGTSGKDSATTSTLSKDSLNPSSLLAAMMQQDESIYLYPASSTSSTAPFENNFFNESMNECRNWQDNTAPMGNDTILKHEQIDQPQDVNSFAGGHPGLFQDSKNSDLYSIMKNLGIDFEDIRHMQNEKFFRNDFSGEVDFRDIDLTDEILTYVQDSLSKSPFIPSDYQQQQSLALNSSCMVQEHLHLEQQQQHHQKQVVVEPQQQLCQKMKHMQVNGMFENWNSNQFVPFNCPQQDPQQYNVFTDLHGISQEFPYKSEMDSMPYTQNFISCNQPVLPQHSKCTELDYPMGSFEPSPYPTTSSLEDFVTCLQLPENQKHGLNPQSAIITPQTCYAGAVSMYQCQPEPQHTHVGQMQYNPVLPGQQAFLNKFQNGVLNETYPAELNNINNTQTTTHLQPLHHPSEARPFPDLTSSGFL

With `CCCCCCCCCCCC`, the Potency result (in [1]; in [3]; in the assay with Aromatase (Homo sapiens); in [4]; in assay [5]; in assay [6]) was “inactive” in each case. Further, the compound was classed as inactive in assay [2], in [7], in [8] and in assay [9].
Regarding `CCc1cccc2c(CCO)c[nH]c12`, the Potency entry in assay [10], in assay [11] and in assay [12] was “inactive” throughout. For the same compound, the result in [8], in assay [9] and in assay [13] was inactive.
Turning to `CC(C)CNCC(C)C`, the Potency result (in assay [1]; in [3]; with Aromatase (Homo sapiens); in assay [4]; in assay [5]; in assay [6]) was “inactive” throughout. In addition, the Potency result in assay [11] and in assay [12] was “inactive” throughout. The compound was classed as inactive in assay [2], in assay [14], in assay [8] and in assay [9].
Consider `CC(C)=CCCC(C)CC(=O)O` (stereo not given), for which the Potency result (in [1]; in [3]; with Aromatase (Homo sapiens); in assay [5]; in assay [6]; in assay [11]) was “inactive” throughout. Moreover, the Potency entry in assay [12] is “inactive”. In addition, the call in assay [2], in assay [14], in [7], in [8], in assay [9] and in assay [13] was inactive.
For `CCN(Cc1ccncc1)C(=O)C(CO)c1ccccc1` (stereo not given), the Potency result in assay [1], in assay [3], in assay [4], in [5] and in assay [6] was “inactive” in each case. Besides, the compound was called inactive in assay [2], in assay [14], in assay [8] and in assay [9]. The Potency in the assay with Aromatase (Homo sapiens) was 29.8 µM (active).
For `CC[N+](C)(C)c1cccc(O)c1`, the compound was called inactive in assay [14], in assay [7], in assay [9] and in [13]. In addition, the Potency result (in assay [3]; with Aromatase (Homo sapiens); in assay [4]; in [5]; in assay [6]; in assay [10]) was “inactive” in each case. For the same compound, the Potency entry in [11] and in assay [12] was “inactive” throughout.
Regarding `COc1c(N2C[C@@H]3CCCN[C@@H]3C2)c(F)cc2c(=O)c(C(=O)O)cn(C3CC3)c12`, the compound was classed as inactive in assay [15], in assay [14], in assay [18], in assay [7], in assay [8] and in [9]. Besides, the compound was called inactive in assay [13]. Further, the Potency result (in assay [16]; in [17]; in [3]; with Aromatase (Homo sapiens); in assay [4]; in assay [5]) was “inactive” in each case. Besides, the Potency entry in assay [6], in assay [10], in [11] and in [12] was “inactive” each time.
Regarding `COCCc1ccc(OCC(O)CNC(C)C)cc1` (stereo not given), the call in [14], in [7], in assay [8] and in assay [9] was inactive. The Potency result (in [3]; in the assay with Aromatase (Homo sapiens); in assay [4]; in [5]; in [6]; in [11]) was “inactive” throughout. Further, the Potency entry in assay [12] was “inactive”.
In the case of `C=CCCCCCCCCC=O`, the outcome in assay [2], in assay [14], in assay [18], in [7], in assay [8] and in assay [9] was inactive. Further, the compound was classed as inactive in assay [13]. The Potency entry (in assay [16]; in assay [17]; in assay [3]; with Aromatase (Homo sapiens); in assay [4]; in assay [5]) was “inactive” in each case. In [6], the Potency entry was “inactive”.
Turning to `CN1N=C(C(N)=O)CCC1=O`, the Potency result in assay [11] and in [12] was “inactive” in each case. Moreover, the call in assay [9] and in assay [13] was inactive.
Regarding `CCN(CC)CCOCCOC(=O)C1(c2ccccc2)CCCC1`, the Potency result (in assay [16]; in [17]; in assay [3]; with Aromatase (Homo sapiens); in assay [5]; in [11]) was “inactive” each time. For the same compound, the outcome in assay [8], in assay [9] and in assay [13] was inactive.
For the compound `CCOC(=O)CC(C)=O`, the Potency entry in [1], in assay [3], in [6], in assay [11] and in assay [12] was “inactive” in each case. For the same compound, the call in assay [2], in [8], in [9] and in assay [13] was inactive.
With `COc1ccc2c(c1)CCCC2=O`, the Potency result in assay [10], in assay [11] and in assay [12] was “inactive” in each case. The compound was called inactive in [8], in assay [9] and in assay [13].
As for `Oc1ccc(C2CNCCc3c2cc(O)c(O)c3Cl)cc1` (stereo not given), the call in assay [14], in [7] and in [13] was inactive. Moreover, the Potency result (in assay [3]; with Aromatase (Homo sapiens); in [4]; in assay [5]; in assay [6]; in [12]) was “inactive” in each case.
As to `Nc1c2c(nc3ccccc13)CCCC2O` (stereo not given), the outcome in assay [15], in assay [14], in assay [18], in assay [7], in [9] and in [13] was inactive. Moreover, the Potency entry in assay [16], in [17], in assay [3], in [4], in assay [6] and in assay [12] was “inactive” throughout.
As to `CCS(=O)(=O)c1ccc(OC)c(C(=O)OC)c1`, the compound was called inactive in assay [8], in [9] and in assay [13]. Also, the Potency entry in assay [11] was “inactive”.
As for `CCn1nc(C(=O)O)c(=O)c2cc3c(cc21)OCO3`, the compound was classed as inactive in assay [15], in [14], in assay [18], in assay [7], in assay [8] and in assay [9]. For the same compound, the compound was classed as inactive in assay [13]. Moreover, the Potency entry (in assay [16]; in assay [17]; in assay [3]; with Aromatase (Homo sapiens); in assay [4]; in assay [5]) was “inactive” throughout. In addition, the Potency result in assay [6], in assay [10], in assay [11] and in assay [12] was “inactive” each time.
